The values below come from the OligoGym collection.
Further: reference of the scale not given here.

One experiment addresses RNPEPL1. As to the kind of experiment: pooled miR-30 sensor sort-seq; sequence = guide strand. The following applies: shRNA.
As for TTGTACTTCTCCACATAGGCTC, the sensor-assay potency score (higher = more potent) is -0.15.

In the case of TAGTACACGAAGCAGTAGCCCT, the sensor-assay potency score (higher = more potent) was -0.845. In turn, TCAGGATAGTAGTCGTTGCGGA yielded a sensor-assay potency score (higher = more potent) of -0.665. On to TAGGTCTCGGTGGTGATACGGC, for which the sensor-assay potency score (higher = more potent) is -0.874.

In the case of TGGCAGGAAGACAATGTCGTAC, the sensor-assay potency score (higher = more potent) was -1.01. Same read-out and setting: for TAGGTGAACAGGTTCATCAGGT the value was 0.726; for TACAAGAGACAGGCTGTCCTGT, 0.345; for TTCTGCGGTCCACAGCTGGAAA, -1.5.

TTCTCGTAGGTGAACAGGTTCA showed a sensor-assay potency score (higher = more potent) of -0.738. Consider TCTGTGTCTGCTTCAGCCTTGC, for which the sensor-assay potency score (higher = more potent) was 0.0808. Sequence TGAACTTGTACTTCTCCACATA yielded a sensor-assay potency score (higher = more potent) of -0.899. The same measure, in the same setting: to TACTTCTCCACATAGGCTCGGA belongs -0.423.

Another experiment addresses ROBO3. Described as above. The settings on record: shRNA.
TTTATAAACAAGTCTCAGGTGG displayed a sensor-assay potency score (higher = more potent) of -0.186.

TGTAGGTCCAACATTGTCCAGC: the sensor-assay potency score (higher = more potent) was -0.683. In turn, TTCAGCTGCCGCACTCTCCCGT had a sensor-assay potency score (higher = more potent) of -0.447.

Regarding TTCGTTGTAATATCTGTCGTCC, the sensor-assay potency score (higher = more potent) was found to be 0.714. With TTGGGCTTGCACCTTGATCTGG, the sensor-assay potency score (higher = more potent) was -0.739. TTGTCTTGAACTGGAGGTCATC: the sensor-assay potency score (higher = more potent) is -1.28. For TTTCCTTTGGTCTCGCACTGGA, the sensor-assay potency score (higher = more potent) was -0.00997. The sequence TTGTAATATCTGTCGTCCGGGT came in with a sensor-assay potency score (higher = more potent) of -0.931.

TTCATCTGGGTGGAGCACCCGC registered a sensor-assay potency score (higher = more potent) of -0.884.

Turning to TAGCACAGTACTTTGCTGGCTT, the sensor-assay potency score (higher = more potent) amounted to 0.438. Still for that read-out and setting: to TTGGCCATTGTCTTGAACTGGA belongs -0.232; to TCTTAGCACAGTACTTTGCTGG, -0.938.

The next experiment concerns the target ROCK2. The description is as above. The settings on record: shRNA.
Take TTCTGCTTCGAGCTGATCCTGG: the sensor-assay potency score (higher = more potent) is -0.437.

TTTTCTGACATTTTTAGTGTGT showed a sensor-assay potency score (higher = more potent) of 0.278. Turning to TAAAGCATTGGTTTCATCCAGT, the sensor-assay potency score (higher = more potent) was 0.0253.

TAACTTGGCAGTCTCCAGCAGG returned a sensor-assay potency score (higher = more potent) of -1.05. The sequence TTTTGCTGTATCTTCATTGAAG gave a sensor-assay potency score (higher = more potent) of -0.765. Take TAGATGTCCATGTTTATCCAAG: the sensor-assay potency score (higher = more potent) was -1.07. On to TTTATCTGCTAGTCGTGCCTTT, for which the sensor-assay potency score (higher = more potent) was found to be 0.209. For TTTCTAACTGTCTTAATGCTGA, the sensor-assay potency score (higher = more potent) was -0.42.

On to TTGAGAAATACTGTTCTGCTTC, for which the sensor-assay potency score (higher = more potent) amounted to 0.537.

TCTATTGTTAGATTCCAGCTGC came in with a sensor-assay potency score (higher = more potent) of 0.544. As for TATTTTTATCTGCTAGTCGTGC, the sensor-assay potency score (higher = more potent) was -0.412.

In the next experiment the target is ROPN1. The experiment is described as above. The settings on record: shRNA.
On to TCACTGTGATTATACCATCAGG, for which the sensor-assay potency score (higher = more potent) is -1.52. As for TACAAGAAAATTGATTTTGGGT, the sensor-assay potency score (higher = more potent) was determined as 0.726.

TATGGTCACATGATAAGACCTC returned a sensor-assay potency score (higher = more potent) of -0.256.

Consider ATTCTGAAGTACAATCATCTCT, for which the sensor-assay potency score (higher = more potent) was determined as 0.029.
